Assay outcomes (PubChem)
GC-B act: GC-B (human) receptor activation | P20594 | activation, % at 10 µM | hit rate 0.11% among 370,000 | AID 1920062 | HEK293-GC-B cells, CNP EC30, cGMP TR-FRET; 0% at EC30 CNP, 100% saturating CNP;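 active = activation at 10 µM reaching about 35% in either raw or pattern-adjusted values, limit read from the data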
NPR1 activator: GC-A (human) enzyme activation. P16066. HEK293 GC-A cells, cGMP TR-FRET, EC30 ANP; 0% at EC30 ANP, 100% saturating ANP. activation, % at 10 µM. hit rate 0.14% among 370,000; in the data active = activation above about 40%
HIF act: HIF pathway transcriptional activation. U2OS HRE-luciferase reporter, luminescence; normalized: DMSO 0%, desferrioxamine 100%. activation, % at 7.5 µM (by protocol). hit rate 0.32% among 300,000;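 active = mean activation of at least 10% of the iron chelator positive control signal, with at least half of replicates also reaching 10%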
KLK7 zymogen act: activators of human kallikrein-7 zymogen; AID 652039; activation, % at 7 µM; P49862; purified proKLK7, EDANS-DABCYL substrate fluorescence; 100% is mature enzyme control, 0% vehicle; hit rate 0.9% among 370,000;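 active = activation above the mean of all tested compounds plus 3 SD, computed per campaign excluding outliers beyond control limits, cut at about 13% in these data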
Target sequence (P49862 whole entry, looked up): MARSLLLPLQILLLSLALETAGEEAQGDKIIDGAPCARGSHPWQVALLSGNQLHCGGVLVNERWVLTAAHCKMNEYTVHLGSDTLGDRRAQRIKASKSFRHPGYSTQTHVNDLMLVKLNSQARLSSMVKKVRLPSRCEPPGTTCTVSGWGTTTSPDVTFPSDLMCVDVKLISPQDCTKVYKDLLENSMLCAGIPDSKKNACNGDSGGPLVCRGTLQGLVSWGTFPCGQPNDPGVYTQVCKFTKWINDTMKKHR
proKLK7 act conf: proKLK7 activation, confirmation. shares compounds with KLK7 zymogen act. purified proKLK7, EDANS-DABCYL substrate fluorescence; scaled: vehicle 0, mature enzyme 100. activation, % at 7 µM. hit rate 68% among 3,200. AID 686949;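 active = activation, as change over the incubation, above the mean of all tested compounds plus 3 SD, cut at about 13% in these data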
EDANS-DABCYL int: optically interferes with EDANS-DABCYL signal, flagging KLK7 hits; activation, % at 7 µM; hit rate 80% among 3,200; shares compounds with KLK7 zymogen act; EDANS-DABCYL substrate fluorescence interference, no enzyme, 4 h; solvent 0%, active enzyme control 100%;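 active = activation above the all-compound mean plus 3 SD, ignoring values outside control-based bounds, cut at about 4.8% in these data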;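 note: value is the 4 h activation minus the activation read at time zero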
K7 EDANS ctr: EDANS fluorescence interference in dose response, no enzyme; shares compounds with KLK7 zymogen act; EC50, µM; AID 720493; EDANS-DABCYL peptide fluorescence interference; hit rate 20% among 250;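 active = compounds that raise the fluorescence signal in this interference counterscreen, with EC50 at or below 10 µM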;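 note: intact quenched peptide substrate alone read at 355 nm excitation and 520 nm emission; signal is fluorescence gain from T0 to T4 after four hours at room temperature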
* hit, by the source's call; i = inactive; . = no result shown. Shown are actives, neighbours in structure and some others; about 1.3% of the full set was active somewhere.

SMILES	GC-B act	NPR1 activator	HIF act	KLK7 zymogen act	proKLK7 act conf	EDANS-DABCYL int	others
N=c1c(C(=O)NC2CCCCC2)cc2c(=O)n3ccccc3nc2n1CC1CCCO1 (stereo not given)	3	13	0	53*	8	21*
CCCC(=O)Nc1cc(-c2cn3cccnc3n2)ccc1OC	-1	5	0	5	.	.
CCCCNC(=O)C1CCCN1C(=O)Nc1cc(Cl)cc(Cl)c1 (stereo not given)	-10	-1	.	0	.	.
Cc1cc(OCC(=O)N2CCC(C(=O)O)CC2)c2c(C)cc(=O)oc2c1	2	3	0	10	.	.
Cc1ccc(-c2cc(C(=O)NCc3ccco3)c3ccccc3n2)s1	-3	3	0	16*	22*	65*
CN(C)c1cccc(C(=O)OCc2cc(=O)oc3cc(O)ccc23)c1	-5	-2	0	4	.	.
O=C(C1CCCN1S(=O)(=O)c1ccc([N+](=O)[O-])cc1)N1CCc2ccccc2C1 (stereo not given)	-5	0	.	-1	.	.
O=C(C1=C[C@@H](C2CCCCC2)C[C@@H](OCCCCO)O1)N1CCN(Cc2ccc3c(c2)OCO3)CC1	-2	-1	-2	0	.	.
COCCn1c(-c2cccs2)nc2nc3ccccc3nc21	1	-3	1	38*	68*	73*
Cc1ccc2[nH]c3c(c2c1)SC(C)(C)CC3=O	1	1	0	15*	13*	16*
C[C@H]1COc2c3ccc(I)cc3nn21	-6	2	.	1	.	.
O=S1(=O)c2c(cccc2N2CCC[C@H]2CO)O[C@H]2CCN1C2	2	2	.	0	.	.
O=C(CSc1nnc(COc2ccccc2)n1-c1ccc(Cl)cc1)Nc1ccc(OCc2ccccc2)cc1	5	3	.	0	.	.
COc1cc2c(cc1OC)CN(Cc1cc(=O)n3c(-c4ccccc4)csc3n1)CC2	-5	3	0	33*	-16	-10
CCOC(=O)c1cnn2c(C(F)(F)F)cc(-c3ccco3)nc12	2	8	0	31*	26*	43*
CS(=O)(=O)NN1C(=O)c2ccccc2NC1c1ccccc1O (stereo not given)	-1	0	0	36*	6	6.4*
CCN(CC)C(=O)CC[C@H]1CC[C@]2(CCCN(S(C)(=O)=O)C2)O1	-4	2	.	0	.	.
C[C@@H]1[C@@H](c2ccccc2)c2cc3ccccc3nc2C(=O)C[C@@H]1C(=O)N1CCCC1	-10	-21	.	0	.	.
c1cncc(C2Nc3ccccc3-c3nc4ccccc4n32)c1 (stereo not given)	-12	-16	2	56*	5	5.7*
Nc1nn2cc(-c3ccccc3)nc2c2ccccc12	-6	-1	0	66*	55*	53*
CN(C)C(CNC(=O)c1cc(-c2ccco2)nc2ccccc12)c1ccccc1 (stereo not given)	-4	-11	.	31*	1	1
COCC(=O)N(C)[C@H]1C[C@H]2c3[nH]c4ccccc4c3CCN2C(=O)[C@H]1[C@H](C)O	2	6	.	27*	40*	42*
N#CC1=C(N)C(C#N)(C#N)[C@H](c2ccoc2)[C@H]2CN(Cc3ccccc3)CC=C12	-4	0	0	13*	2	3
Cc1cc(C)cc(N=Cc2c(O)c3ccccc3oc2=O)c1	-2	-2	-1	0	.	.
CS(=O)(=O)NN1C(=O)c2ccccc2NC1c1cccs1 (stereo not given)	0	0	0	63*	0	11*
SMILES	GC-B act	NPR1 activator	HIF act	KLK7 zymogen act	proKLK7 act conf	EDANS-DABCYL int	others
CCc1cc(=O)oc2c(CNCc3c(F)cccc3Cl)c(O)ccc12	6	4	-7	30*	41*	57*
Cc1c(C(=O)N(C)C)sc2nc(-c3ccccn3)[nH]c(=O)c12	-3	-9	0	-7	.	.
CC(C)c1cc(-c2cc(C(=O)NCc3ccccc3)on2)nc(NCC2CC2)n1	4	1	0	0	.	.
COC(=O)CSc1nc(C)cc(C)c1C#N	2	0	-1	58*	125*	121*
CCN(CC)C(=O)[C@H]1C[C@H](CC(=O)NC/C=C(\C)CCC=C(C)C)C(=O)N2CCc3c([nH]c4cc(-c5ccco5)ccc34)[C@]12C	-3	-5	.	19*	4	12*
O=C(CSc1cc(Cl)ccc1Cl)N/N=C/c1ccc[nH]1	-1	-4	.	.	.	.
O=c1[nH]c2cc3c(cc2cc1C(c1nnnn1CC1CCCO1)N1CCCC1)OCO3 (stereo not given)	0	-5	.	15*	9	9.4*
CC(C)CC(=O)Nc1ccc(-c2cn3cccnc3n2)cc1	-1	6	1	70*	66*	68*
CN1CCN(C(=O)c2cnn3c(C(F)(F)F)cc(-c4cccs4)nc23)CC1	6	6	3	19*	29*	25*
S=C(Nc1ccccc1)OCCN1CCCC12CCC(c1ccccc1)CC2 (stereo not given)	-3	-2	.	.	.	.
CN(C)c1ccc(NC(=O)Nc2ccc3c(c2)c(=O)n(C)n3Cc2ccccc2)cc1	2	0	.	-1	.	.
COc1ccc2nc3oc(C(=O)NCc4cccs4)cc3cc2c1	8	3	0	1	.	.
Cc1nc(C(=O)NNC(=O)Nc2ccccc2)cs1	3	1	0	16*	-1	-1
Cn1c(=O)n(CC(=O)O)c(=O)c2c1nc1n2CCCN1Cc1ccccc1	5	-4	0	0	.	.
C/C(=N\NC(=O)c1cc(-c2ccc(C)s2)nc2ccccc12)c1cccnc1	-3	4	1	66*	-151	-211
O=C(OCc1cc(=O)oc2cc(O)ccc12)c1cc(S(=O)(=O)N2CCOCC2)ccc1F	23	18	1	644*	677*	654*
COc1cc(OC)c(OC)cc1/C=C1/Cc2ccccc2C1=O	-2	7	1	21*	92*	90*
COCCNC(=S)N(C)[C@H]1C[C@H]2c3[nH]c4c(-c5ccccc5)cccc4c3CCN2C(=O)[C@H]1[C@H](C)O	-2	-3	.	-8	.	.
C[C@H](O)[C@@H]1CN2CCc3c([nH]c4c(-c5ccccc5)cccc34)[C@@H]2C[C@@H]1N(C)C(=O)c1ccco1	3	-3	.	1	.	.
CCN(CC)S(=O)(=O)c1cccc(-c2cn3cccnc3n2)c1	2	-2	0	21*	38*	25*	K7 EDANS ctr=>70
COc1cccc(-c2cc3nc(C)c(C)c(N4CCN(Cc5ccco5)CC4)n3n2)c1	-8	0	.	.	.	.
O=C(NCc1ccco1)c1cccc(-c2cncc3nccn23)c1	4	-3	.	16*	20*	19*
